SMILES strings stand for the structures. Inconclusive results are not listed. A call without a number means that no potency is given here. Calls of active or inactive are those of the source. Calls follow the shape of the dose curve; as a rule, active = well fitted activation curve with a large enough effect in the repeat runs; inconclusive = weak or mixed curves; inactive = flat fitted curve, though single readings scatter.

We go through 38 compounds from PubChem BioAssay (Tox21).

The nature of the assay: A CellTox Green Cytotoxicity Assay to monitor cytotoxicity in HepG2 cells - 8 hour (AID 1224890). Also: nearly all actives have a fitted effect of over 45% in size. Particulars: CellTox Green fluorescence; series mostly up to 76.8 µM. An outline of the steps: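 Continuous culture of HepG2 cells with a membrane-impermeant DNA dye; rising fluorescence marks dead cells. Compound exposure lasted up to 40 h at 37 C, with reads every 8 h from 0 h.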
`CNC(=O)Oc1ccccc1C1OCCO1`: the Potency result was “inactive”.
With `N#CC(Cl)(Cl)Cl` the entry was “inactive”; with `Nc1cc2c3c(c1)C(c1ccccc1)=N[C@@H](NC(=O)c1cccnc1)C(=O)N3CC2`, “inactive”; with `C#CCN1C(=O)COc2cc(F)c(N3C(=O)C4=C(CCCC4)C3=O)cc21`, “inactive”.
The same measure for `CCCCOC(=O)[C@@H](C)Oc1ccc(Oc2ccc(C#N)cc2F)cc1`: “inactive”; for `CCOC(=O)C1(c2ccccc2)CCN(CCc2ccc(N)cc2)CC1`: “inactive”.
Consider `ClCC(Cl)(Cl)Cl`, for which the Potency result is “inactive”.
Consider `CC(Oc1ccc(Oc2ncc(C(F)(F)F)cc2Cl)cc1)C(=O)O` (stereo not drawn), for which the Potency result is “inactive”.
As for `Cc1ncsc1CCCl`, the Potency result is “inactive”.
With `CCN(Cc1ccc(Cl)nc1)/C(=C/[N+](=O)[O-])NC` the entry was “inactive”; with `C[C@]12CC[C@H]3[C@@H](CC=C4C[C@@H](O)CC[C@@]43C)[C@@H]1CC[C@@H]2O`, “inactive”.
Take `NC1=NC(=O)C(c2ccccc2)O1` (stereo not drawn): the Potency result is “inactive”.
The same measure for `Cc1cccc(C#N)c1`: “inactive”; for `Clc1ccccc1N1CCNCC1`: “inactive”.
With `COP(=S)(OC)Oc1c(Cl)cc(C)cc1Cl` the entry was “inactive”; with `CN1CCC(N(Cc2ccccc2)c2ccccc2)CC1`, “inactive”.
The same measure for `CC(C)CC#N`: “inactive”; for `CN1C[C@@H](NS(=O)(=O)N(C)C)C[C@@H]2c3cccc4c3c(cn4C)C[C@H]21`: “inactive”; for `CCN(CC)C(C)C(=O)c1ccccc1` (stereo not drawn): “inactive”.
Consider `CNC(=O)Oc1cccc(C(C)C)c1`, for which the Potency result was “inactive”.
`CC(=O)CCc1ccc2c(c1)OCO2`: the Potency result was “inactive”.
With `O=NN1CCN(N=O)CC1` the entry was “inactive”; with `C=C(C)[C@@H]1CC=C(C=O)CC1`, “inactive”.
With `CNC(=O)Oc1c(C(C)(C)C)cc(C)cc1C(C)(C)C` the entry was “inactive”.
`CCC1(c2ccccc2)C(=O)NC(=O)NC1=O`: the Potency entry is “inactive”.
With `OCCBr` the entry was “inactive”; with `BrCCCCCCBr`, “inactive”.
With `CCCCCCBr` the entry was “inactive”; with `Fc1cc(Br)ccc1CBr`, “inactive”.
Consider `Cc1cnc[nH]1`, for which the Potency result was “inactive”.
With `NC(=O)O` the entry was “inactive”.
For `CCOP(=S)(OCC)SCSc1ccc(Cl)cc1`, the Potency entry was “inactive”.
The same measure for `CC1CCC(=O)O1` (stereo not drawn): “inactive”; for `ClC(Cl)Br`: “inactive”; for `[O]=[Cd]`: “inactive”.
The same measure for `Clc1cccc(N2CCNCC2)c1`: “inactive”; for `c1cc2c(c(N3CCNCC3)c1)OCCO2`: “inactive”.
Take `CC(=O)CC(c1ccc(Cl)cc1)c1c(O)c2ccccc2oc1=O` (stereo not drawn): the Potency result is “inactive”.
